# Bioassay records: PubChem, National Center for Advancing Translational Sciences (NCATS)
# This is a sample that favours compounds with a hit; in the whole collection about 19% have one here.
# HT1080 IDH1KD tx – qHTS for induction of synthetic lethality in tumor cells producing 2HG: qHTS for the HT-1080-IDH1KD cell line; HT-1080 IDH1 knockdown viability, ATP luminescence, 48 h; Potency, µM (titrated, usually from 46.1 µM), inactives show at the highest dose activity, negative = toxicity, usual class: cytotoxic; 360,000 tested, 2% active;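 note: potency is the fitted concentration of half-maximal effect; 0% = DMSO wells and -100% = cell-free medium wells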
#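 IDH1KD HT-1080 cells, 750/well, RPMI + 5% FBS; compound pinned after 2 h settling; 48 h, 37 °C; CellTiter-Glo luminescence; % activity normalised to DMSO and no-cell wells; curves fitted, classed by r2 and efficacy.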
# TDP1 cell CPT – qHTS for Inhibitors of human tyrosyl-DNA phosphodiesterase 1 (TDP1): qHTS in cells in presence of CPT | chicken DT40 Tdp1-/-;hTDP1 cells + 20 nM CPT, ATP luminescence, 48 h | Potency, µM (doses to about 46.2 µM), for the others: top-dose activity change, negative = growth inhibition, hits mostly inhibitors | 420,000 tested, 12% active; note: potency is the fitted concentration of half-maximal effect; nearly all actives have a fitted effect of over 55% in size
#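 Chicken DT40 Tdp1-/- cells stably complemented with human TDP1 were seeded at 400 cells/well in medium containing 20 nM camptothecin, exposed to pin-transferred compounds, and grown at 37 °C for at least 48 hr. Viability was read as ATP luminescence.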
# DT40 TDP1 no CPT – qHTS for Inhibitors of human tyrosyl-DNA phosphodiesterase 1 (TDP1): qHTS in cells in absence of CPT; 420,000 tested, 15% active; AID 686978, 2013; Potency, µM (titrated, usually from 46.2 µM), inactives show top-dose activity change, negative = growth inhibition, most hits filed as inhibitors; DT40 Tdp1-/- hTDP1 cells, no CPT, ATP luminescence, 48 h; note: potency is the fitted concentration of half-maximal effect; nearly all actives have a fitted effect of over 55% in size
#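 Compound effects on proliferation are scored in DT40 Tdp1-/-;hTDP1 cells in the absence of CPT. ATP levels (CellTiter-Glo luminescence) are recorded after a ≥48 hr, 37 °C incubation.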
# HT1080-NT tox – qHTS for induction of synthetic lethality in tumor cells producing 2HG: qHTS for the HT-1080-NT fibrosarcoma cell line. HT-1080-NT fibrosarcoma viability, CellTiter-Glo ATP luminescence, 48 h. Potency, µM (doses to about 46.1 µM), inactives show at the highest dose activity, negative = less viability, actives largely listed as cytotoxic. 360,000 tested, 1.6% active. AID 686970, 2013;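 note: NT is the 2HG producing partner of a matched IDH1 knockdown line; potency is the fitted concentration of half-maximal effect; 0% = DMSO-treated cells and -100% = media-only wells without cells; nearly all actives have a fitted effect of over 55% in size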
#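 Toxicity toward the 2HG-producing NT line was scored as %Activity, normalised to DMSO and no-cell wells, from CellTiter-Glo luminescence after 48 hours' treatment.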
# IL1B secr inh – qHTS for Inhibitors of Inflammasome Signaling: IL-1-beta AlphaLISA Primary Screen. THP-1 LPS/ATP IL-1B secretion, AlphaLISA, 16 h; hits give low values. activity change, % at 57.5 µM. 360,000 tested, 4.7% active. AID 743279, 2014; in the data active = activity change below about -50%; inconclusive = mostly about -30% to -49%
#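 Secreted IL-1B measured by AlphaLISA bead assay after 16 h compound exposure of THP-1 cells; compounds (final up to 57.5 uM) added 1 h before LPS (250 ng/mL) and ATP (1.25 mM) stimulation; lower signal means less secretion.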
# * hit, by the source's call; i = inactive; ? = inconclusive; . = no result shown; ! = not confirmed by another sample; [ ] = dose if it differs, or a comment. Unless noted, calls come from the whole dose curve; as a rule, active = well fitted curve in the direction sought with a large enough effect; inconclusive = small, poorly fitted or top-dose-only effect, or another doubt; inactive = no such curve, though single readings can be large; an effect the other way counts as inactive or inconclusive. Unless noted, % is set by controls: 0 for no effect and ±100 for the full control effect.
SMILES,HT1080 IDH1KD tx,TDP1 cell CPT,DT40 TDP1 no CPT,HT1080-NT tox,IL1B secr inh
COc1ccc(NC(=O)CN2C(=O)COc3ccc(S(=O)(=O)N4CCOCC4)cc32)cc1Cl,0.0%,?,18.4µM*!,-0.7%,?
Cc1ccc(OCC(O)CNC(C)c2ccccc2)cc1C (centres undefined),-21.5%,?,-104.3%,0.4%,-22.9
CC(Oc1ccc(F)cc1Br)c1nc2ccccc2c(=O)[nH]1 (centres undefined),-4.0%,?,-22.2%,-3.2%,8.5
Cn1c(O)c(C2=c3ccccc3=NC2=O)sc1=Nc1ccc(Cl)cc1,-17.1%,23.1µM*,?,-6.0%,16.3
CCn1cc2c(n1)-c1c(oc(C(=O)Nc3ccc(Br)cc3F)c1C)CC2,.,?,20.6µM*,.,.
Nc1nc2c(s1)CCc1c-2cnn1-c1ccccc1,-12.0%,14.6µM*,13µM*,-7.6%,0.0
COc1ccc(CNc2ncnc3c2nc2n3CCCC2)cc1,.,?,-17.7%,.,.
COCCNC(=O)c1ccc2nc(CCc3ccccc3)oc2c1,.,11.5%,3.8%,.,.
O=C(Nc1ccc(Cl)c(Cl)c1)N1CCC(c2ccccc2)C1 (centres undefined),.,?,20.6µM*,.,.
CC(=O)Nc1ccc(S(=O)(=O)Nc2ccn(Cc3ccccc3Cl)n2)cc1,-2.6%,-16.3%,-12.2%,0.3%,6.9
COc1cc(OC)c(N(C)C(=O)c2cc3c(s2)-c2ccccc2OC3)cc1Cl,.,13µM*,23.1µM*,.,.
CCOc1ccc(-n2c(SCC(=O)Nc3cc(C)on3)nc3c(c2=O)SCC3)cc1,0.2%,0.1%,?,-6.2%,7.1
Cc1noc(C)c1-c1ccc2ncnc(NC3CC3)c2c1,.,?,20.6µM*,.,.
COc1ccccc1-c1nnc(SCC(=O)N2CCCC2)o1,-9.2%,9.4%,-3.5%,4.1%,20.7
c1ccc(COc2ncnc3c2ncn3CCCNC2CCN(Cc3ccccc3)CC2)cc1,18.4µM*,7.31µM*,4.11µM*,23.1µM*,?
CCOc1ccc(N2C(=O)C(Cl)=C(Nc3ccccc3O)C2=O)cc1,-26.9%,20.6µM*,12.6µM*,-17.7%,-9.5
CN(C)C(=O)COc1ccc2c3c(c(=O)oc2c1)CCCC3,10.2%,3.1%,-6.7%,9.4%,-11.5
CC(C)(C)c1ccc(C(=O)N2CCC(C(=O)NC3CC3)CC2)cc1,6.0%,-4.5%,-13.4%,-0.4%,19.1
Cc1cc(C)c2oc(-c3cccc(NC(=O)COc4ccc([N+](=O)[O-])cc4)c3)nc2c1,.,-19.4%,?,.,.
Oc1c(N=Nc2ccccn2)ccc2ccccc12,2.31µM*,1.46µM*,1.64µM*,?,-53.8*
CC1=NN(c2ccc(F)cc2)C(=O)C1C(c1cccc(O)c1)c1c(C)[nH]n(-c2ccc(F)cc2)c1=O (centres undefined),-19.4%,?,?,?,46.8
CC(=O)NC(=O)COC(=O)/C=C/c1c(C)nn(Cc2c(Cl)cccc2Cl)c1Cl,-0.8%,-20.3%,?,-0.8%,28.1
C/C=C\C(=O)Nc1cccc(C2=NOC3(C2)C[C@H](C(N)=O)N(C(=O)[C@H]2CCC(=O)N2)C3)c1 (some centres undefined),9.1%,-15.4%,1.3%,13.7%,7.7
COc1cc(F)cc(-c2ccc3c(c2)c(C#Cc2ccsc2)c(-c2cc(OC)cc(OC)c2)n3C)c1,-0.5%,?,14.6µM*,8.1%,-11.0
CN=C1N(C)C[C@@H]2[C@@H]3C(=O)N(C)C(=O)[C@@H]3[C@](Cc3ccccc3)(C(=O)OC)N12,7.9%,11.9%,16.0%,8.6%,0.7
SMILES,HT1080 IDH1KD tx,TDP1 cell CPT,DT40 TDP1 no CPT,HT1080-NT tox,IL1B secr inh
COc1ccc(-c2nc(CCNC(=O)c3cccs3)cs2)cc1OC,.,?,20.6µM*,.,.
Cc1ccc2nc(C(Cl)(Cl)Cl)nc(N/N=C/c3ccncc3)c2c1,-6.5%,-20.4%,?,-3.9%,38.3
COc1cccc(-c2cc(NC=O)c3ncc(-c4ccc(F)c(Cl)c4)n3c2)c1,-2.5%,?,?,-5.6%,?
CCOC(=O)c1cccc(NC(=O)/C=C/c2ccc3c(c2)OCO3)c1,?,?,18.4µM*,?,-89.5*
CCCc1ccc(S(=O)(=O)N2CCN(C(C)C(=O)NC3CCCC3)CC2)cc1 (centres undefined),-5.4%,-29.9%,?,10.3%,6.7
Cc1ccc(NC(=O)C(C)OC(=O)Cc2c[nH]c3ccccc23)cc1 (centres undefined),-14.9%,-46.7%,-28.7%,-13.3%,18.8
COc1ccc(F)cc1-c1cc(NC(C)=O)c2ncc(-c3cccc(C(F)(F)F)c3)n2c1,?,29.1µM*,?,?,?
COc1ccc(-c2noc(CSCC(=O)Nc3cccc(C(F)(F)F)c3)n2)cc1OC,.,1.1%,-18.8%,.,.
COc1ccc(OC)c(C2=NOC(C(=O)NCc3cccs3)C2)c1 (centres undefined),?,?,7.31µM*,-29.7%,39.1
CN1CCN(c2ccc(Cl)cc2NC(=O)c2cc(=O)[nH]c3ccccc23)CC1,-0.5%,?,?,-26.7%,-18.3
O=C(C[C@@H]1C/C=C\C[C@H](NC(=O)OCC2c3ccccc3-c3ccccc32)C(=O)O[C@H](c2ccccc2)CNC1=O)NCCO,-3.0%,2.59µM*,2.06µM*,-0.2%,26.6
COCCNc1ncnc2c1cnn2-c1cc(Cl)ccc1C,.,-11.7%,?,.,.
COc1ccc(N(C(=O)c2snc(C(N)=O)c2N)C(C(=O)NC2CCCCC2)c2ccc(C)o2)c(OC)c1 (centres undefined),-9.7%,11.6µM*,20.6µM*,-27.3%,-3.9
COc1cc(OC)cc(-c2nnc(NC(=O)Cc3ccc(F)cc3)o2)c1,-3.6%,1.46µM*,2.59µM*,-12.7%,13.1
COCCn1nnnc1C(c1cccs1)N1CCN(c2cc(C)ccc2C)CC1 (centres undefined),-29.9%,?,?,-21.2%,-52.9*
COc1cc(OC)cc(C(=O)N[C@H](C(=O)N2CCc3ccccc32)C(C)C)c1,?,?,?,-25.4%,24.7
N/C(=N\O)c1ccc([N+](=O)[O-])s1,1.4%,?,?,?,0.0
COc1cccc(S(=O)(=O)NCc2ccc(C(=O)N3CCN(c4ccccc4)CC3)cc2)c1,-9.7%,16.4µM*,16.4µM*,-9.4%,-14.0
O=C(CN1CCCC1c1cccs1)N1CCN(S(=O)(=O)c2ccccc2)CC1 (centres undefined),7.7%,6.6%,-23.4%,1.3%,-1.3
Cc1cc(C)c(C)c(S(=O)(=O)NCC(=O)Nc2ccc(F)cc2)c1C,?,?,-28.8%,?,0.0
O=c1c2ccccc2nnn1CSc1nnc(C2COc3ccccc3O2)n1-c1ccccc1 (centres undefined),-14.6%,20.6µM*,?,-16.4%,13.2
CCOC(=O)C1=C(c2ccccc2)NC(=O)NC1c1ccsc1 (centres undefined),1.5%,-0.7%,-20.8%,-0.2%,21.8
